# According to PubChem BioAssay AID1508602 (The Scripps Research Institute Molecular Screening Center, 2020):
# “And” between values parts separate entries of the source, which are not always exact repeats. Equal entries are not always repeated. Hit rate of the full screen: of about 650,000 compounds, about 6,800 (1%) were called active. No stated cut-off is given here; in the data, active means activation above about 4.9%; inactive means the rest. Only a selection was taken, and actives are over-represented in it overall.
# Target: G-protein coupled receptor 151 (Homo sapiens) (UniProt Q8TDV0)
# Sequence (Q8TDV0 whole entry, looked up): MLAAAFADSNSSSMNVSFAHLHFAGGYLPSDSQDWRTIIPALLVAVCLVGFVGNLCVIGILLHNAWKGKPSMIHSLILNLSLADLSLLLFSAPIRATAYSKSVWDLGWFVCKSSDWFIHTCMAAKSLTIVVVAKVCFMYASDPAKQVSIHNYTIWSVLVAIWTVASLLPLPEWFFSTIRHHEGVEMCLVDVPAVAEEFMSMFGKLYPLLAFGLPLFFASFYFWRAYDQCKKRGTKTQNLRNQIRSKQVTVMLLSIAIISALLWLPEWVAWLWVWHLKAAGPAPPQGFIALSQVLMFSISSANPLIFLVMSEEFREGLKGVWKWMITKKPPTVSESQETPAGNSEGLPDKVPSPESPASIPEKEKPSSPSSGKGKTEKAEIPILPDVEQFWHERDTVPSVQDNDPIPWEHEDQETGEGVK
# Assay: activates the human receptor GPR151, primary screen, cell-based, PathHunter beta-arrestin, luminescence (AID 1508602);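 further: 0% = median of compound wells and 100% = cells with positive control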
# Conditions: PathHunter beta-arrestin GPR151 cells, at 11.2 µM, stronger effect = higher value
row,Structure (SMILES),activation
1,CCOC(=O)/C(C#N)=C\c1c(C)cc(C)c(COC)c1C,4.44% (inactive)
2,CCOC(=O)c1oc2ccc(Br)cc2c1C,1.27% (inactive)
3,O=C(Cn1c(=S)nc2ccccn21)N1CCc2ccccc2C1,7.33% (active)
4,CCOC(=O)C1=C(C)OC(N)=C(C#N)C1c1ccc2c(c1)OCO2 (stereo not drawn),0.198% (inactive)
5,Cn1c(=O)c2cc(C(=O)NCCCN3CCCCCC3)sc2c2ccccc21,0.856% (inactive)
6,Cc1c(C)n2c(SCC(=O)Nc3ccc4c(c3)OCO4)nnc2[nH]c1=O,1.02% (inactive)
7,Cc1ccc(-c2nc3ccc(C(=O)NCCC4=CCCCC4)cc3nc2-c2ccc(C)cc2)cc1,4.13% (inactive)
8,CC(=O)NC(CC(=O)O)c1ccc(F)cc1 (stereo not drawn),6.23% (active)
9,Cc1ccc(S(=O)(=O)N(C)C)cc1NC(=S)NCCc1ccc(O)c(O)c1,-0.323% (inactive)
10,CCCCNC(=O)C1CCC(=O)N1Cc1ccc(F)cc1 (stereo not drawn),1.65% (inactive)
11,Cc1c(N=C(Nc2ccccc2)Nc2ccccc2)c(=O)n(-c2ccccc2)n1C,-0.384% (inactive)
12,COc1ccc(N2C(=O)C(Cl)=C(Nc3ccc(C)cc3)C2=O)cc1,5.51% (active)
13,CC(C)Cn1cnc2c1c(=O)[nH]c(=O)n2CC(C)C,-1.78% (inactive)
14,Nc1cccc(-c2ncc(C(=O)NC3CC3)s2)c1,-0.0842% (inactive)
15,Cc1cccc(C)c1-n1c(=S)sc2c(=O)n(-c3cccc(Cl)c3)c(SCc3cccc([N+](=O)[O-])c3)nc21,-0.958% (inactive)
16,CCCc1nnc(NC(=O)C(C)Oc2ccccc2)s1 (stereo not drawn),0.536% (inactive)
17,CCN(CC)c1nc(NCc2ccccc2)nc(NCc2ccc3c(c2)OCO3)n1,0.801% (inactive)
18,COc1cc(CN2CCN(CC3CCCCC3)C(CCO)C2)ccc1O (stereo not drawn),-0.725% (inactive)
19,Cc1nc2ccccc2c(=O)n1-c1ccc(OC(F)(F)C(F)F)cc1,-0.339% (inactive)
20,Cc1ccc2nc(/C(C#N)=C/c3ccccc3F)[nH]c2c1,-0.301% (inactive)
21,CCOc1ccc(-n2c(C)nc3cc(C(=O)NCC(OCC)OCC)ccc32)cc1,-0.917% (inactive)
22,COc1ccc([N+](=O)[O-])cc1N1C(=O)c2ccc(-c3nc4ccccc4c(=O)o3)cc2C1=O,2.31% (inactive)
23,CC(=O)c1cccc(-c2cc(C(=O)Nc3ccc(N4CCOCC4)cc3)ccn2)c1,1.66% (inactive)
24,NC(=O)Cn1c(=O)n(CCCCC(=O)NCCc2ccccc2)c(=O)c2ccccc21,-0.245% (inactive)

row,Structure (SMILES),activation
1,CNC(=O)C(=O)Nc1cc(OC)ccc1OC,-0.733% (inactive)
2,O=C(N/N=C/c1ccc([N+](=O)[O-])cc1)c1cccc(I)c1,-0.236% (inactive)
3,O=C(NNC(=S)NC(=O)c1ccccc1[N+](=O)[O-])c1ccc(O)cc1,-0.124% (inactive)
4,Cc1ccc(NC(=O)Cn2c(C)c(C=O)c3ccccc32)cc1C,1.3% (inactive)
5,Cc1ccc(NC(=O)CCNS(=O)(=O)c2ccc3c(c2)c(=O)n(C)c(=O)n3C)nc1,-0.3% (inactive)
6,O=C(Cc1cccs1)Nn1c(-c2cccc([N+](=O)[O-])c2)nc2ccccc2c1=O,5.65% (active)
7,CCN(CC)CCNS(=O)(=O)c1ccc(Br)c(C)c1,0.131% (inactive)
8,COc1ccccc1NC(=O)NCc1nc(-c2ccc(OC)c(OC)c2)no1,7.48% (active)
9,O=C(COC(=O)C(Cc1c[nH]c2ccccc12)NC(=O)c1ccco1)c1ccc(Br)cc1 (stereo not drawn),0.0528% (inactive)
10,COc1ccc(N2C(=O)CN(C(=O)c3cc(C(F)(F)F)[nH]n3)CC23CCCC3)cc1,-0.225% (inactive)
11,CC1=NN(c2cccc(Cl)c2)C(=O)/C1=C/c1ccc(-c2ccc(F)cc2)o1,1.46% (inactive)
12,CC(=O)OCC#CCSc1nc2ccccc2o1,-0.909% (inactive)
13,COCCN1C(=O)CC(CC(=O)N2CCN(C)C[C@@H]2C(C)C)(c2cccc(OC)c2)C1=O (stereo partly drawn),1.08% (inactive)
14,COc1ccc(CCNc2cc(C)nc3ncnn23)cc1,-0.69% (inactive)
15,COc1cc([N+](=O)[O-])ccc1NC(=S)N1CCN(S(C)(=O)=O)CC1,0.0846% (inactive)
16,COc1ccc(OC)c(S(=O)(=O)Oc2ccc(Cl)c3cccnc23)c1,12.1% (active)
17,CCCC1CCC(c2ccc(-c3ccc(CC)cn3)cc2F)CC1 (stereo not drawn),3.24% (inactive)
18,CCN1/C(=C/c2ccc3cc(C)ccc3[n+]2CC)Sc2ccc(-c3ccccc3)cc21,18.5% (active)
19,CCc1ccc(-c2ccc(C3CCC(CC)CC3)cc2)nc1 (stereo not drawn),10.7% (active)
20,O=C(CC1=CCCCC1)NCC1Cc2cc(F)cc(-c3cncnc3)c2O1 (stereo not drawn),-1.03% (inactive)
21,COc1ccc(C(=O)Nc2ccc(S(=O)(=O)N(C)C3CCCCC3)cc2)cc1,-0.159% (inactive)
22,CN1CCC[C@@H]1CCOC(C)(c1ccccc1)c1ccc(Cl)cc1 (stereo partly drawn),-2.7% (inactive) and 3.67% (inactive)
23,O=C(Cc1ccccc1)N1CCCc2ccccc21,0.472% (inactive)
24,CC(=O)Nc1nc(C)c(-c2csc(Nc3ccc(C)cc3)n2)s1,0.136% (inactive)

row,Structure (SMILES),activation
1,Cc1ccccc1CC1(CO)CCCN(Cc2ccncc2)C1 (stereo not drawn),5.32% (active)
2,COc1cccc(/C=C/C(=O)c2cc3ccccc3oc2=O)c1,-0.0229% (inactive)
3,CC(NC(=O)Cc1ccc(-c2ccccc2)cc1)c1nc(-c2cccnc2)n[nH]1 (stereo not drawn),-0.113% (inactive)
4,CCCOC(=O)C1=C(C)NC(=O)NC1c1ccc(Br)cc1 (stereo not drawn),9.45% (active)
5,O=C(CC1C(=O)NCCN1C(=O)c1ccc([N+](=O)[O-])cc1)Nc1cccc(Cl)c1 (stereo not drawn),7.94% (active)
6,O=C1CCCN1CCn1cnc2c(NCc3nc4ccccc4[nH]3)nc(N3CCc4ccccc4C3)nc21,-1.26% (inactive)
7,CCc1ccc(N2N=C(C)/C(=C/c3ccc(-c4ccc(S(N)(=O)=O)cc4)o3)C2=O)cc1,-0.641% (inactive)
8,CCC[C@@H]1NC(=O)[C@@H]2C[C@H](NCc3nc(-c4ccc(F)cc4)cs3)CN2C1=O,5.66% (active)
9,NC(=O)c1ccnc(N2CCc3ccccc3C2)c1,0.149% (inactive)
10,O=C(Nc1ccc(-c2ccncc2)cn1)C1COc2ccccc2O1 (stereo not drawn),-2.03% (inactive)
11,COc1cc(CO)cc(Cl)c1OCc1ccccc1,0.149% (inactive)
12,Cc1ccc(N2NC3(CCCCC3)NC2=S)cc1C,1.89% (inactive)
13,O=C(O)c1cccc(-n2[nH]c(=O)ccc2=O)c1,-1.37% (inactive)
14,FC(F)Oc1ccccc1C1C=C(c2ccc(Cl)cc2)Nc2nnnn21 (stereo not drawn),-0.0148% (inactive)
15,C=CCOc1ccc(/C=C2\C(=O)N(c3ccc([N+](=O)[O-])cc3)N=C2c2ccccc2)cc1,-2.33% (inactive)
16,O=C1c2cccc([N+](=O)[O-])c2C(=O)N1c1ccc2ccccc2c1,0.404% (inactive)
17,Cc1ccc(NC(=O)C2(C)CC3c4ccccc4C2c2ccccc23)cc1C (stereo not drawn),-0.659% (inactive)
18,CCCCN(C)C(=O)C1(c2ccc(OC)cc2)CCOCC1,0.343% (inactive)
19,Cc1cc(CN(C)Cc2nc(NCC3CCCO3)c3ccc(Cl)cc3n2)on1 (stereo not drawn),-0.552% (inactive)
20,Cn1nc2c(nc1=O)[nH]c1ccccc12,-0.513% (inactive)
21,Cc1ccc(CNC(=O)CN(C)S(=O)(=O)c2ccccc2)cc1,-0.21% (inactive)
22,CCCNC(=O)c1cc(NC2CCN(Cc3ccccc3)CC2)nc2ccccc12,0.365% (inactive)
23,Oc1oc(-c2cccc3ccccc23)nc1C=Nc1ccc2ccccc2c1,-1.09% (inactive)
24,CCOc1ccc(S(=O)(=O)c2c[nH]c3cc(OC)c(OC)cc3c2=O)cc1,0.157% (inactive)

row,Structure (SMILES),activation
1,O=C(Cn1c(=O)n(Cc2ccccc2)c(=O)c2ccccc21)c1ccccc1,5.03% (active)
2,COC(=O)[C@@H]1CC(O)CN1C(=O)C12CC3CC(CC(C3)C1)C2 (stereo partly drawn),6.17% (active)
3,Nc1nnnn1/N=C\c1ccc(O)c(O)c1,0.149% (inactive)
4,CCOC(=O)c1sc(=S)n(-c2ccc(Br)cc2)c1N,-1.26% (inactive)
5,COc1ccc(N2CCN(C(CNS(=O)(=O)c3c(C)cc(C)cc3C)c3cccnc3)CC2)cc1 (stereo not drawn),0.0567% (inactive)
6,COc1ccc(NC(=S)NCc2cc(C)n(C)n2)cc1OC,2.25% (inactive)
7,CN(C)c1ccc(NC(=O)c2ccc([N+](=O)[O-])cc2)c2ccccc12,2.25% (inactive)
8,COc1ccc(C=C(C#N)C#N)c(CSc2ccccn2)c1,5.44% (active)
9,COc1ccc(C2C(C#N)=C(N)Oc3c2c(C)nn3-c2ccccc2)cc1 (stereo not drawn),8.46% (active)
10,CCc1cccc(OCC(=O)Nc2ccc3c(c2)OCCO3)c1,-1.18% (inactive)
11,OCc1ccccc1CNc1ccc(F)cc1,10.3% (active)
12,COc1ccc(S(=O)(=O)N(C)CC(=O)NCc2ccccn2)cc1C,2.7% (inactive)
13,COc1ccc(-n2c(=S)[nH]c3cc(C(=O)Nc4cccc(Cl)c4)ccc3c2=O)c(OC)c1,1.31% (inactive)
14,O=C(CN1C(=O)CCC1=O)NC(c1ccccc1)c1ccccc1,-0.973% (inactive)
15,CCOC(=O)C1=C(C)N(Cc2ccco2)C(=O)C1(NC(=O)c1ccccc1)C(F)(F)F (stereo not drawn),0.126% (inactive)
16,CSCCNc1nc2nonc2nc1NC1CC1,0.51% (inactive)
17,COc1cccc(CC2(CCC(=O)NC3CCOC(C)(C)C3)CCC(=O)N2)c1 (stereo not drawn),1.54% (inactive)
18,Cc1ccc(-c2nc(-c3ccccc3Cl)no2)cc1,0.675% (inactive)
19,C=CCNC(=O)/C(=C/c1ccc(Cl)cc1)NC(=O)c1ccccc1,3.04% (inactive)
20,COc1ccc(NCN2C(=O)c3cc(Cl)c(Cl)cc3C2=O)cc1,-1.71% (inactive)
21,COC(=O)[C@@H]1CC[C@H](C)[C@@H](c2ccc(C)cc2)N1C(=O)c1ccc(/C=N/O[C@H](C)c2cn([C@@H]3COC[C@H]3O)nn2)cc1,7.09% (active)
